Screening data (PubChem BioAssay)
HCMV inh – blocks human cytomegalovirus replication. HFF cells, HCMV-luciferase reporter, 72 h; active compounds read low. activity change, negative = inhibition, % at 57.5 µM. 410,000 compounds, 4.5% hits; in the data active = activity change below about -60%; inconclusive = no clear call, values can overlap the other calls; inactive = above about -39%
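After 16 h attachment at 37C, HFF cells received test compound and HCMV-luciferase (1 PFU/cell); reporter luminescence read 72 h later, data normalized against buffer-only and known inhibitor Salinomycin.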
HCV inhibitor – inhibitors of hepatitis C virus infection; Huh7.5.1 HCVcc-Cre infection, luciferase reporter, 44 h; Potency, µM (top dose mostly 41.8 µM), inactives show top-dose activity change, negative = inhibition, actives largely listed as inhibitors; 340,000 compounds, 3.4% hits; AID 651820; also: potency is read from the fitted curve at half-maximal effect
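Infectious HCVcc-Cre (~0.5 moi) was added to cells just after compound, with cells seeded 4 h earlier at 1,000 per well. Luciferase activity after 44 h culture reported infection; substrate was incubated 15 min at room temperature before reading.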
FMDV antiviral – foot and mouth disease virus antiviral activity. AID 1159524. 410,000 compounds, 1.2% hits. FMDV antiviral cell-based qHTS. Potency, µM (titrated, usually from 57.9 µM), for inactives: at the highest dose activity change, negative = inhibition, most hits filed as inhibitors; calls by dose curve; tested in HEK293T cells; also: read-out not given here; potency is read from the fitted curve at half-maximal effect; nearly all actives have a fitted effect of over 45% in size
Marburg entry inh – Marburg virus entry inhibition; 300,000 compounds, 1.8% hits; Marburg virus pseudotyped entry inhibition, cell reporter; AID 540276; Potency, µM (doses to about 37.8 µM), without a hit: at the top dose activity change, negative = inhibition, hits mostly inhibitors; calls by dose curve; tested in HEK293 cells; also: potency is read from the fitted curve at half-maximal effect
LASV entry inh – blocks Lassa virus binding to or entry into cells; Lassa virus pseudotype entry inhibition, cell reporter; Potency, µM (top dose mostly 37.9 µM), without a hit: top-dose activity change, negative = inhibition, usual class: inhibitors; 300,000 compounds, 1.2% hits; calls by dose curve; tested in HEK293 cells; also: potency is read from the fitted curve at half-maximal effect; nearly all actives have a fitted effect of over 50% in size
Giardia FBPA inh – inhibitors of Giardia lamblia fructose-1,6-bisphosphate aldolase; A8B2U2; purified Giardia FBPA; Potency, µM (doses to about 59.6 µM), without a hit: top-dose activity, negative = inhibition, hits mostly inhibitors; 290,000 compounds, 0.71% hits; AID 2451; also: potency is read from the fitted curve at half-maximal effect; nearly all actives have a fitted effect of over 55% in size
Target sequence (A8B2U2 whole entry, looked up): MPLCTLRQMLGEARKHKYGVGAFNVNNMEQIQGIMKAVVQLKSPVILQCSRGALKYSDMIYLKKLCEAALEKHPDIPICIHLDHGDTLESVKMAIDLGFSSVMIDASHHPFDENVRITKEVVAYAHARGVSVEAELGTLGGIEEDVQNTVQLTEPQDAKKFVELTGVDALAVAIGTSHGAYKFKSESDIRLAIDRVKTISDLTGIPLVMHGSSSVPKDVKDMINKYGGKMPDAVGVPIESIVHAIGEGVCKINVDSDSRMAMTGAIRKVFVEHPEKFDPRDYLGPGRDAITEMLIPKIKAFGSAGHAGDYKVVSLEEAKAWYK
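40 nM FBPA preincubated 10 min at RT with compound (up to 57.5 uM final), then substrate plus GAPDH/TPI/NAD/arsenate coupling and diaphorase/resazurin added. Fluorescence read after 20 min at RT, 525/598 nm.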
An asterisk follows results filed as active; ? = inconclusive; · = not tested or not shown; + = active, no number; [ ] = remark or other dose. Sampled rows, rich in hits. Any-hit rate of the full collection: about 8.3%. Unless noted, calls follow the shape of the dose curve; as a rule, active = well fitted curve in the direction sought with a large enough effect; inconclusive = small, poorly fitted or top-dose-only effect, or another doubt; inactive = no such curve, though single readings can be large; an effect the other way counts as inactive or inconclusive. % is scaled to controls: 0 for no effect and ±100 for the full control effect.

SMILES	HCMV inh	HCV inhibitor	FMDV antiviral	Marburg entry inh	LASV entry inh	Giardia FBPA inh
CCCCOc1cccc(C(=O)Nc2ccc3oc(-c4cccnc4)nc3c2)c1	-33.4	·	15.8µM*	·	26.0%[46.1 µM]	·
Cc1cccc(OCC(=O)Nc2ncn[nH]2)c1C	-21.8	17.3%	35.8%	·	·	-9.4%
O=C(Nc1ccccc1Oc1ccccc1)c1cc([N+](=O)[O-])ccc1Cl	-77.4*	?	?	?	-25.0%	0.1%
NS(=O)(=O)c1ccc(CNC(=O)/C=C/c2ccccc2)cc1	11.4	21.7%	-11.8%	23.0%	21.0%	-0.7%
C[C@H]1CN([C@@H](C)CO)C(=O)CCCn2cc(nn2)CO[C@@H]1CN(C)C(=O)c1ccc2ccn(C)c2c1	-6.8	·	·	·	·	·
COc1ccc([C@@H]2CC=C(C(=O)O)CN2S(=O)(=O)c2ccc(C)cc2)cc1OC	-64.2*	18.4%	-1.5%	·	·	·
Cc1ccc(-n2c(SCCC(C)C)nc3sc4c(c3c2=O)CC(C)(C)OC4)cc1	3.1	·	-4.4%	10.9%[46.1 µM]	-22.3%[46.1 µM]	·
CSCc1ccc(C(=O)N2CCC(N3CCC(C(=O)NC(C)C)CC3)CC2)o1	-64.3*	-9.1%	-18.2%	-17.3%	3.6%	-7.2%
CC(C)C[C@H]1COc2cc(Br)ccc2S(=O)(=O)N1Cc1ccc(Cl)cc1	16.1	·	·	?	·	·
N=c1oc2c3c4c(cc2cc1C(=O)Nc1ccccc1)CCCN4CCC3	·	7.94µM*	31.9%	-1.5%	?	?
COc1ccc(Nc2ncc(C(=O)N3CCN(Cc4ccccc4)CC3)c3ccccc23)cc1	45.9	10µM*	?	?	?	-6.1%
c1ccc(CN2CCC3(CCCc4ccccc43)CC2)cc1	-7.2	?	?	6.31µM*	?	1.3%
O=C(N/N=C/c1cccc2cccnc12)c1ccccc1O	-102.9*	?	1.2%	·	·	?
O=C(Nc1ccc2c(c1)OCCO2)c1ccc(Cl)cc1	9.8	-4.1%	-6.6%	·	·	-7.7%
CCCSc1nc2c(cnn2-c2ccccc2)c(=O)n1N	72.7	-13.5%	-6.0%	?	8.91µM*	-4.1%
CC(C)(C)N1C(=O)[C@H]2[C@@H]3[C@H](O)C=CC(=O)[C@H]3CC[C@H]2C1=O	·	·	·	·	·	0.9%[12.9 µM]
Cc1ccc(CNC(=O)c2cnc3c(-c4ccccc4)c(C)nn3c2C)o1	-12.0	·	-20.8%	·	24.7%[46.1 µM]	·
Cc1nc(N)nc(C)c1Cc1ccccc1	-35.3	2.8%	-20.3%	-28.8%[46.1 µM]	-6.7%	-1.4%
C=CCNc1oc(-c2cccc(Cl)c2)nc1C#N	31.8	·	35.2%	·	·	·
CCCCCS(=O)(=O)c1oc(-c2cccs2)nc1S(=O)(=O)c1ccc(C)cc1	-88.2*	·	28.2µM*	-0.6%[46.1 µM]	-10.2%[46.1 µM]	·
COc1ccc(-n2ncc(C(=O)Nc3ccc4c(c3)OCCO4)c2C2CCN(C(=O)OC(C)(C)C)CC2)cc1	+	·	-7.5%	·	?	·
Cc1ccc(/C(C#N)=C\c2cn(C)c3ccccc23)cc1	·	6.31µM*	·	-1.8%	·	-14.7%
COC(=O)c1scc(C)c1NC(=O)Nc1ccccc1	-99.0*	19.0%	-13.0%	-3.2%[46.1 µM]	0.7%	0.3%
CC(C)(C)Nc1oc(-c2ccccc2)nc1-c1cccc2ccccc12	·	·	·	-3.9%[14.2 µM]	·	-0.4%
Oc1cccc2cc(Nc3ccccc3)cnc12	-101.2*	·	1.6%	·	·	·
SMILES	HCMV inh	HCV inhibitor	FMDV antiviral	Marburg entry inh	LASV entry inh	Giardia FBPA inh
COc1ccc(NC(=O)Cn2c(=O)n(Cc3ccco3)c(=O)c3cc(OC)c(OC)cc32)cc1	-97.0*	·	-7.9%	11.0%[46.1 µM]	?	·
Cc1ccc2ccc3cc(C(=O)Nc4ccc(C)c(F)c4)nc3c2[nH]1	-75.6*	·	3.5%	·	?	·
Cc1ccc(S(=O)(=O)/N=C2\C=C(Nc3cccc(C(=O)O)c3)C(=O)c3ccccc32)c(C)c1	-72.6*	10.5%	?	?	?	?
CCOc1ccccc1NC(=O)C(C)n1nnc2sc3c(c2c1=O)CCCC3 (centres undefined)	-2.1	·	0.0%	11.4%[46.1 µM]	15.5%[46.1 µM]	·
CC(NC(=S)NC1CCC(C(C)(C)C)CC1)c1ccccc1 (centres undefined)	-81.7*	?	-2.5%	·	·	9.2%
CCOC(=O)c1ccc(P(=O)(c2ccccc2)c2ccccc2)cc1	-96.5*	-0.3%	7.8%	·	·	20.1%
Cn1c(=O)[nH]c(=O)c2c1nc(N1CCNCC1)n2Cc1ccccc1	19.5	20.6%	-4.2%	?	?	3.8%
CCN1C(=O)[C@@H]2[C@H]3[C@H](O)[C@H](O)CC(=NOCC[C@@H]4C=C[C@H](OC(C)=O)[C@@H](COC(C)=O)O4)[C@@H]3CC[C@H]2C1=O	·	·	·	-14.6%[14.2 µM]	·	·
Cn1ccsc1=NC(=O)c1ccc([N+](=O)[O-])o1	-91.1*	?	-7.9%	·	·	·
COc1ccc(Nc2nc(-c3cccc(Cl)c3)c3c(n2)-c2ccccc2OC3)cc1	-24.7	·	-22.6%	?	4.1%[46.1 µM]	·
O=C(NNC(=O)c1ccc2ccccc2n1)c1ccc(O)cc1	?	?	-7.4%	·	·	·
COc1ccccc1Oc1ccc(S(=O)(=O)N2CCOCC2)cc1S(=O)(=O)N1CCOCC1	-29.2	6.5%	19.7%	-1.6%	16.8%	2.0%
COc1ccc(/C=N\NC(=O)c2c(C)nc3ccc(Br)cn23)cc1	-68.8*	3.2%	12.0%	-9.3%	?	8.9%
CCCOc1ccc(C(=O)Nc2ccc(Cl)cn2)cc1	-5.9	-24.6%	?	6.31µM*	17.8µM*	-3.0%
c1ccc(CCc2nnc3n2CCN(Cc2ccc4ccccc4n2)CC3)cc1	·	·	28.0%	·	·	·
COc1ccc(/C=C/C(=O)c2cc(F)ccc2OC(=O)c2ccccc2)cc1OC	-96.6*	?	28.2µM*	?	?	·
CC(C)C(CCNC1CCN(C)CC1)c1ccc(Cl)cc1 (centres undefined)	-98.9*	1.41µM*	0.0%	·	·	?
CCOC(=O)[C@]12Cc3ccccc3[C@H]1N(Cc1ccccc1)C(=O)c1cc(OC)ccc12	12.4	·	?	·	·	·
Clc1ccccc1-c1nccc(NCCN2CCOCC2)n1	·	·	19.3%	·	·	5.4%
c1ccc(C(OC2CCCN(CCc3ccc4c(c3)OCO4)C2)c2ccccc2)cc1 (centres undefined)	·	·	·	·	·	0.6%
COc1ccc(-n2nc([N+](=O)[O-])c(=NCCc3ccc(OC)c(OC)c3)n2O)cc1	?	12.6µM*	?	?	?	-8.6%
CCc1ccc(/C=C2\SC(=S)N(CCCC(=O)N(CCO)c3ccccc3)C2=O)cc1	-97.7*	·	?	·	·	·
CCCc1cc(=O)oc2c(C)c(O[C@@H]3O[C@H](CO)[C@@H](O)[C@H](O)[C@H]3O)ccc12	-66.0*	?	-12.2%	-22.1%	-19.3%	1.6%
